Experimental data reported in PubChem BioAssay (NCI).
The panel holds about 83,000 compounds, 20% with a hit somewhere; the sample as a whole holds those more often.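 48-hour exposure, single concentration, 96-well plates; percent growth endpoint where 0 means no net growth. Active: below 10.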 Active and inactive are the calls of the source.

Assays:
Test in all cases: NCI-60 one-dose screen, 48 h (100 = growth as untreated, 0 = no growth, -100 = all killed)
Conditions in all cases: 10 µM unless noted
DU-145 prostate = tested on: DU-145 prostate
K-562 leukemia = tested on: K-562 leukemia
MALME-3M melanoma = tested on: MALME-3M melanoma
MDA-MB-231 breast = tested on: MDA-MB-231 breast
RXF 393 renal = tested on: RXF 393 renal
SF-268 CNS = tested on: SF-268 CNS
SF-295 CNS = tested on: SF-295 CNS
SF-539 CNS = tested on: SF-539 CNS
UACC-257 melanoma = tested on: UACC-257 melanoma
M14 melanoma = tested on: M14 melanoma

Measured: growth

Cc1cccc(-c2nc(Nc3ccc4ncsc4c3)c3ccccc3n2)n1
inactive: DU-145 prostate 90.6% | K-562 leukemia 28.5% | MALME-3M melanoma 102% | MDA-MB-231 breast 101% | RXF 393 renal 78.8% | SF-268 CNS 98% | SF-295 CNS 88.7% | SF-539 CNS 98.1% | UACC-257 melanoma 81.4% | M14 melanoma 64%

COc1cc(/C=C/C(=O)/C=C(O)/C=C/c2ccc(OC(=O)C34CC5CC(CC(C5)C3)C4)c(OC)c2)ccc1OC(=O)C12CC3CC(CC(C3)C1)C2
inactive: DU-145 prostate 113% | K-562 leukemia 106% | MALME-3M melanoma 97% | MDA-MB-231 breast 103% | RXF 393 renal 106% | SF-268 CNS 95.6% | SF-295 CNS 99.2% | SF-539 CNS 95.2% | UACC-257 melanoma 112% | M14 melanoma 102%

COC(=O)c1c2c(c(C)[n+]([O-])c1C)C(=O)C(NCc1ccc(OC)cc1)=CC2=O
inactive: DU-145 prostate 43.9% | K-562 leukemia 11.4% | RXF 393 renal 47.3% | SF-268 CNS 22.5% | SF-295 CNS 66.6% | SF-539 CNS 10.4% | M14 melanoma 13.3%
active: MALME-3M melanoma -92.8% | MDA-MB-231 breast 5.7% | UACC-257 melanoma -47.5%

Cc1ccc(S(=O)(=O)N2CCC(=O)c3ccccc32)cc1
inactive: DU-145 prostate 62% | K-562 leukemia 40.2% | MALME-3M melanoma 84.9% | MDA-MB-231 breast 72.9% | RXF 393 renal 61% | SF-268 CNS 80.2% | SF-295 CNS 86.6% | SF-539 CNS 55.1% | UACC-257 melanoma 77.8% | M14 melanoma 62%

CC(=C(c1ccc(OCCN2CCCCC2)cc1)c1ccc(OCCN2CCCCC2)cc1)c1ccc(Cl)cc1
active: DU-145 prostate -92.8% | K-562 leukemia -65.7% | MALME-3M melanoma -84.3% | MDA-MB-231 breast -85.1% | RXF 393 renal -78.8% | SF-268 CNS -77.2% | SF-295 CNS -92.1% | SF-539 CNS -94.9% | UACC-257 melanoma -82.1% | M14 melanoma -81.9%

CSC(SC)=C(C#N)c1nc2ccccc2s1
inactive: DU-145 prostate 87.2% | K-562 leukemia 47.4% | MALME-3M melanoma 67.9% | MDA-MB-231 breast 52.9% | RXF 393 renal 95.8% | SF-268 CNS 55.1% | SF-295 CNS 88.2% | SF-539 CNS 60.2% | UACC-257 melanoma 54% | M14 melanoma 48.1%

C#COc1cccc(Nc2ncnc3cc(NC(=O)[C@@H](C)Cl)ccc23)c1
inactive: DU-145 prostate 13% [6.25 µM] | MALME-3M melanoma 38.2% [6.25 µM] | MDA-MB-231 breast 24.5% [6.25 µM] | SF-268 CNS 21.6% [6.25 µM] | UACC-257 melanoma 36.9% [6.25 µM] | M14 melanoma 10.4% [6.25 µM]
active: K-562 leukemia 7.85% [6.25 µM] | RXF 393 renal 7.55% [6.25 µM] | SF-295 CNS 7.32% [6.25 µM] | SF-539 CNS -5.67% [6.25 µM]

COc1cccc(CCNc2ncnc3c2ncn3Cc2nnc3c4ccccc4c(Cl)nn23)c1
inactive: DU-145 prostate 50.5% | K-562 leukemia 61.4% | MALME-3M melanoma 55.8% | MDA-MB-231 breast 46.3% | RXF 393 renal 48.7% | SF-268 CNS 49.4% | SF-295 CNS 89.9% | SF-539 CNS 72.6% | UACC-257 melanoma 59.5% | M14 melanoma 32.2%

O=c1cc(-c2ccccc2)[nH]c2ncc(-c3ccc(F)cc3)n12
inactive: DU-145 prostate 94.6% | K-562 leukemia 18.5% | MALME-3M melanoma 77.8% | MDA-MB-231 breast 62% | RXF 393 renal 72.3% | SF-268 CNS 80.6% | SF-295 CNS 46% | SF-539 CNS 73.8% | UACC-257 melanoma 83.1% | M14 melanoma 50.4%

COc1cc(/C=C/C(=O)c2ccc(-n3cc(CN4CCN(c5cc6c(cc5F)c(=O)c(C(=O)O)cn6C5CC5)CC4)nn3)cc2)ccc1O
inactive: DU-145 prostate 77.5% | K-562 leukemia 40.5% | MALME-3M melanoma 94.5% | MDA-MB-231 breast 73.6% | RXF 393 renal 70.9% | SF-268 CNS 56.4% | SF-295 CNS 80.2% | SF-539 CNS 60.1% | UACC-257 melanoma 87.7% | M14 melanoma 79%

COc1ccc2nc(Cl)c(/C=C3\CC(c4ccccc4)=NN(c4ccccc4)C3=O)cc2c1
inactive: DU-145 prostate 76.8% | K-562 leukemia 83.9% | MALME-3M melanoma 45.2% | MDA-MB-231 breast 51.7% | RXF 393 renal 10.9% | SF-268 CNS 51.9% | SF-295 CNS 62.6% | SF-539 CNS 13.1% | UACC-257 melanoma 75.2% | M14 melanoma 94.1%

COc1ccc2[nH]cc(-c3nc(-c4c[nH]c5c(Cl)nccc45)cs3)c2c1
active: UACC-257 melanoma -48.3% | M14 melanoma -26%
inactive: DU-145 prostate 32.6% | K-562 leukemia 19.3% | MALME-3M melanoma 65.8% | MDA-MB-231 breast 31.7% | RXF 393 renal 37.7% | SF-268 CNS 73% | SF-295 CNS 11.9% | SF-539 CNS 34.9%

Cc1ccc(-c2nc(SCc3nc4cc(Cl)c(Cl)cc4[nH]3)[nH]c(=O)c2C#N)cc1
inactive: DU-145 prostate 91.6% | K-562 leukemia 93.4% | MALME-3M melanoma 95.6% | MDA-MB-231 breast 97.9% | RXF 393 renal 108% | SF-268 CNS 91.6% | SF-295 CNS 104% | SF-539 CNS 97.5% | UACC-257 melanoma 91.3% | M14 melanoma 91.2%

CCO/C=N/C1=C(C#N)C(c2ccc(F)cc2)c2sc3c(F)cccc3c2O1 (stereo not given)
inactive: DU-145 prostate 62.4% | K-562 leukemia 23.5% | MALME-3M melanoma 57.6% | MDA-MB-231 breast 51% | RXF 393 renal 33.3% | SF-268 CNS 50.3% | SF-295 CNS 22% | SF-539 CNS 28.9% | UACC-257 melanoma 60.2% | M14 melanoma 29.8%

Cc1ccc(C2CC(c3nc(-c4ccc(Cl)cc4)oc3C)=NN2C(=O)c2ccncc2)cc1 (stereo not given)
inactive: DU-145 prostate 93.1% | K-562 leukemia 84.2% | MALME-3M melanoma 90.9% | MDA-MB-231 breast 71.6% | RXF 393 renal 74.8% | SF-268 CNS 81.6% | SF-295 CNS 87.9% | SF-539 CNS 89.5% | UACC-257 melanoma 97.1% | M14 melanoma 93.8%

Nc1ccc(-c2csc(-n3[nH]c(=O)ccc3=O)n2)cc1
inactive: DU-145 prostate 107% | K-562 leukemia 103% | MALME-3M melanoma 101% | MDA-MB-231 breast 101% | RXF 393 renal 93.8% | SF-268 CNS 102% | SF-295 CNS 102% | SF-539 CNS 105% | UACC-257 melanoma 103% | M14 melanoma 96.2%

CN1CCN(c2ccc(NC(=O)c3cncnc3Nc3ccc(OCc4cccc(F)c4)c(Cl)c3)cc2)CC1
active: K-562 leukemia 1.91% | MDA-MB-231 breast -13.3% | M14 melanoma -15.5%
inactive: DU-145 prostate 80.3% | MALME-3M melanoma 78.4% | RXF 393 renal 55.5% | SF-268 CNS 78.7% | SF-295 CNS 99.8% | SF-539 CNS 43.3% | UACC-257 melanoma 90.5%

CC1=CC(c2ccco2)=C2C(N)=NNC2N1 (stereo not given)
inactive: DU-145 prostate 110% | K-562 leukemia 99.6% | MALME-3M melanoma 92.5% | MDA-MB-231 breast 92.1% | RXF 393 renal 119% | SF-268 CNS 98.7% | SF-295 CNS 98.2% | SF-539 CNS 81.1% | UACC-257 melanoma 102% | M14 melanoma 104%

O=C(O)/C=C/C(=O)Nc1cccc(Cn2nnc3cc(Cl)c(Cl)cc32)c1
inactive: DU-145 prostate 119% | K-562 leukemia 91.3% | MALME-3M melanoma 97.5% | MDA-MB-231 breast 106% | RXF 393 renal 93.2% | SF-268 CNS 98.5% | SF-295 CNS 97% | SF-539 CNS 101% | UACC-257 melanoma 97.1% | M14 melanoma 102%

COc1cccc(C(=O)NNc2nc(Cl)nc(Cl)n2)c1
inactive: DU-145 prostate 105% | K-562 leukemia 96.7% | MALME-3M melanoma 100% | MDA-MB-231 breast 104% | RXF 393 renal 109% | SF-268 CNS 103% | SF-295 CNS 101% | SF-539 CNS 100% | UACC-257 melanoma 102% | M14 melanoma 102%

C=CCC(CCCC)(C(=O)OCC)C(=O)OCC
inactive: DU-145 prostate 121% | K-562 leukemia 104% | MALME-3M melanoma 106% | MDA-MB-231 breast 105% | RXF 393 renal 105% | SF-268 CNS 113% | SF-295 CNS 113% | SF-539 CNS 100% | UACC-257 melanoma 100% | M14 melanoma 96.8%

COc1cc(OC)cc(-c2ccc(-c3ccc(C(=N)N)o3)o2)c1
inactive: DU-145 prostate 60.2% | MALME-3M melanoma 71.3% | RXF 393 renal 58.2% | SF-268 CNS 62.6% | SF-295 CNS 86.3% | SF-539 CNS 73.1% | UACC-257 melanoma 45.4% | M14 melanoma 25.1%
active: K-562 leukemia 4.64% | MDA-MB-231 breast 0.981%

COc1ccc(/C=C/C(c2cc(OC)c(OC)c(OC)c2)n2cncn2)cc1 (stereo not given)
inactive: DU-145 prostate 61.2% | K-562 leukemia 17.7% | MALME-3M melanoma 61.3% | MDA-MB-231 breast 50.1% | RXF 393 renal 46.5% | SF-268 CNS 57.1% | SF-295 CNS 22.5% | SF-539 CNS 56.5% | UACC-257 melanoma 46.4% | M14 melanoma 17.9%

C=C(C)[C@@H]1CCC[C@]2(C(=O)O)CC[C@]3(C)[C@@H](CC[C@@H]4[C@@]5(C)C/C(=C/c6ccncc6)C(=O)C(C)(C)[C@@H]5CC[C@]43C)[C@@H]12
inactive: DU-145 prostate 32.9% | K-562 leukemia 13.7% | MALME-3M melanoma 72% | MDA-MB-231 breast 12.2% | RXF 393 renal 34.4% | SF-268 CNS 52.1% | SF-295 CNS 27.2% | SF-539 CNS 26.3% | UACC-257 melanoma 57.9% | M14 melanoma 45.8%

C=Cc1cnc(Nc2ccc(OC)cc2)nc1NCCCNC(=O)C1CCC1
inactive: DU-145 prostate 46.3% | K-562 leukemia 34.3% | MALME-3M melanoma 52.5% | SF-268 CNS 28.5% | SF-295 CNS 59.6% | SF-539 CNS 22% | UACC-257 melanoma 70.5% | M14 melanoma 46.8%
active: MDA-MB-231 breast -6.62% | RXF 393 renal -1.29%

N#C/C(=C\c1ccc([N+](=O)[O-])cc1)n1nnc2cc(F)c(F)cc21
inactive: DU-145 prostate 14.6% | MALME-3M melanoma 33.1% | SF-268 CNS 31% | SF-295 CNS 98.1% | UACC-257 melanoma 77.4% | M14 melanoma 28.4%
active: K-562 leukemia 5.08% | MDA-MB-231 breast 8.32% | RXF 393 renal -64.7% | SF-539 CNS -33.7%
